Compounds with a hit are over-represented: about 7.1% of the library has one in this group of screens.
p53 reactivator = re-activators of mutant p53; AID 504706; Potency, µM (titrated, usually from 92.2 µM), for inactives: at the top dose activity change, positive = activation, actives largely listed as activators; 320,000 compounds, 0.063% hits; H1299 p53-A138V BP100-luciferase reporter, luminescence, 24 h; also: % of control where 0% means no effect; nearly all actives have a fitted effect of over 45% in size
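H1299 (p53-null), stable ts p53-A138V + BP100-Luc; 1000 cells/well, Opti-MEM/10% FBS; cpd 4 pt, 1:5; 24 h, 37 deg C, 5% CO2; detection reagent 10 min RT; luminescence.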
SW480 rereplic = inducers of DNA re-replication in SW480 colon cancer cells; Potency, µM (doses to about 46.1 µM), without a hit: top-dose re-replication activation, hits mostly activators; 340,000 compounds, 1.8% hits; SW480 DNA re-replication, Hoechst DNA content imaging, 48 h; AID 624297; also: % of control where 0% means no effect; nearly all actives have a fitted effect of over 55% in size
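First, 250 cells per well were seeded. Next, compound or vehicle (23 nL) was pinned in, plates sat 48 hr at 37 C. Finally Hoechst was added for 40 min before fluorescence scanning.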
ELG1 DNA repair = ELG1-dependent DNA repair inhibition; 330,000 compounds, 2.3% hits; HEK293T ELG1-luciferase reporter, luminescence, 16 h; DNA damage induced by 5-fluorouridine; Potency, µM (doses to about 46.1 µM), for inactives: at the top dose activity change, negative = inhibition, most hits filed as inhibitors; AID 504467; also: % is scaled to controls: 0 for no effect and ±100 for the full control effect; nearly all actives have a fitted effect of over 55% in size
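Quantitative HTS, concentration-response format. 2,000 cells/well co-treated with 5-fluorouridine and compound, 16 hr in 5% CO2 at 37 °C; ONE-Glo luminescence read after 30 min.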
AT treatment = potential ataxia-telangiectasia treatments restoring KAP-1 phosphorylation; F2112 A-T fibroblasts, KAP-1 phosphorylation AlphaLISA; neocarzinostatin DNA damage 30 min before lysis; Potency, µM (top dose mostly 57.5 µM), inactives show top-dose activation, hits mostly activators; 320,000 compounds, 0.19% hits; AID 485349; also: % of control where 0% means no effect; nearly all actives have a fitted effect of over 45% in size
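hTERT-immortalized A-T patient fibroblasts (F2112), 500 cells/well in OPTI-MEM, 1% FBS, got compounds for 60 min, then NCS for 30 min at 37C. Lysates were then assayed for phospho-KAP-1 by AlphaLISA (anti-pKAP1 donor, anti-KAP1 acceptor beads), 6 hr at 25C.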
MCF10A rerep = induces DNA re-replication in MCF 10a normal breast cells; MCF 10A DNA re-replication, Hoechst nuclear intensity, 48 h; Potency, µM (series often up to 46.1 µM), without a hit: top-dose activity, positive = re-replication, usual class: activators; 350,000 compounds, 2.9% hits; also: % of control where 0% means no effect; nearly all actives have a fitted effect of over 50% in size
ELG1 genotoxic = inducers of genotoxicity in HEK293T ELG1-luciferase cells; HEK293T ELG1-luciferase reporter, luminescence, 16 h; Potency, µM (highest dose often 46 µM), without a hit: at the top dose activity change, positive = activation, usual class: activators; 330,000 compounds, 1.3% hits; AID 504466; also: % of control where 0% means no effect; nearly all actives have a fitted effect of over 60% in size
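Cells (2,000/well) expressing the ELG1-luciferase fusion are dosed by pin tool and kept 16 hr at 37 °C, 5% CO2. Signal comes from ONE-Glo luciferase reagent after 30 min at room temperature.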
Numbers without * were called inactive; ? = inconclusive; . = not tested or not shown; [ ] = another dose, or the depositor's remark. Calls follow the shape of the dose curve; as a rule, active = well fitted curve in the direction sought with a large enough effect; inconclusive = small, poorly fitted or top-dose-only effect, or another doubt; inactive = no such curve, though single readings can be large; an effect the other way counts as inactive or inconclusive. Potency is read from the fitted curve at half-maximal effect.

SMILES	p53 reactivator	SW480 rereplic	ELG1 DNA repair	AT treatment	MCF10A rerep	ELG1 genotoxic
CN1CCc2c(sc(NC(=O)C3COc4ccccc4O3)c2C(N)=O)C1 (stereo unspecified)	?	?	?	2.8%	15.7%	23.1µM*
CCCN=C1N(CC)C[C@@H]2[C@@H]3C(=O)N(C)C(=O)[C@@H]3[C@](C)(C(=O)OC)N12	9.5%	1.0%	17.2%	-1.7%	-78.5%	9.3%
Cc1ccc2cc(CN(c3ccccc3C)S(=O)(=O)c3ccccc3)c(=O)[nH]c2c1	13.2%	20.6µM*	-29.0%	-1.5%	?	-8.0%
O=C(NC(=S)Nc1ccccn1)c1ccccc1	?	-4.7%	?	2.6%	-2.1%	1.64µM*
CC(C)(O)C#Cc1ccc(C(=O)N2CCN(c3ccccc3)CC2)cc1	-3.3%	3.26µM*	-8.7%	0.7%	?	-2.0%
COc1ccccc1NC(CC(=O)c1ccccc1)C(=O)OCC(=O)c1ccc(C)cc1 (stereo unspecified)	?	?	?	-1.7%	?	2.31µM*
Cc1cc(=O)n2ccccc2c1C#N	-5.1%	-9.7%	10.7%	8.7%	-4.0%	-6.5%
COc1cc2c(cc1OC)CN(C(=O)CNS(=O)(=O)c1ccc(C)c(C)c1)CC2	-1.1%	-8.9%	1.6%	-0.5%	?	6.4%
C[C@@H]1CN(S(=O)(=O)C(C)(C)C)[C@H](CCO)/C1=C\c1ccccc1	.	3.8%	.	.	?	.
N#C/C(=C/c1ccc(N2CCCCC2)o1)C(=O)Nc1ccc(Cl)cc1	?	-9.8%	?	2.6%	-0.6%	2.31µM*
COc1cccc(/C=N/n2cnc3ccccc32)c1OC	?	-3.5%	?	4.1%	11.8%	2.59µM*
O=C(COc1ccc(Br)cc1Br)NC(=S)N1CCCc2ccccc21	28.4%	10.9%	?	5.3%	4.7%	23.1µM*
COc1ccc(-c2cc(C(F)F)n3ncc(C(=O)N4CCCCC4)c3n2)cc1	-0.2%	?	?	2.0%	?	2.4%
COc1ccc(S(=O)(=O)NNc2nc(C)cc(C)n2)cc1[N+](=O)[O-]	1.5%	-8.8%	5.6%	5.5%	4.6%	-3.7%
CCN(CC)c1ccc2cc(C(=O)Nc3cccnc3N3CCOCC3)c(=O)oc2c1	5.5%	.	2.2%	2.3%	.	5.6%
C=Cc1c(C)/c2[n-]/c1=C\c1[n-]c(c(CC)c1C)/C=c1\[n-]c3c(c1C)C(=O)C(C(=O)[O-])C=3c1[n-]c(c(C)c1CCC(=O)[O-])\C=2.[Cu].[Na+].[Na+] (stereo unspecified)	.	-19.3%	.	.	-15.5%	.
CCC(CC)COC(=O)C1=C(C)NC(=O)NC1c1ccc(N(C)C)cc1 (stereo unspecified)	1.2%	1.9%	?	-4.2%	-0.2%	-7.4%
COCCCN1C(=O)c2[nH]nc(-c3ccccc3O)c2C1c1ccc(Cl)cc1 (stereo unspecified)	-5.7%	?	?	14.0%	?	-6.4%
Cc1ccc(C(=O)Nc2ccc(N3CCN(S(C)(=O)=O)CC3)cc2)cc1	0.3%	-8.8%	27.2%	-0.9%	-1.9%	7.8%
CCCCCCc1cc2cc(/C(N)=N/NC(=O)c3ccncc3)c(=O)oc2cc1O	-2.5%	1.64µM*	-21.0%	1.1%	1.3µM*	-3.3%
C/C(=N\NC(=O)c1cccc(S(=O)(=O)N2CCOCC2)c1)c1ccc(C)cc1	-6.8%	0.1%	-13.2%	4.2%	-9.0%	0.8%
CN(Cc1cccnc1)C(=O)c1cc(S(=O)(=O)Nc2ccccc2F)ccc1Cl	0.5%	10.0%	-3.1%	3.4%	8.7%	0.1%
O=C1OC(OC(=O)c2cccnc2Nc2cccc(C(F)(F)F)c2)c2ccccc21 (stereo unspecified)	.	2.6%	.	.	11.8%	.
Clc1ccc2c(N/N=C/c3ccc(Br)cc3)ccnc2c1	-29.4%	18.4µM*	16.4µM*	2.9%	2.59µM*	?
Cc1ccc(NS(=O)(=O)c2ccc(C)c(C(=O)Nc3ccc(S(=O)(=O)Nc4onc(C)c4C)cc3)c2)cc1	.	-3.1%	.	.	-3.0%	.
SMILES	p53 reactivator	SW480 rereplic	ELG1 DNA repair	AT treatment	MCF10A rerep	ELG1 genotoxic
Cc1cc(C(=O)Nc2cc(Br)ccc2O)on1	4.0%	?	-2.5%	12.3%	-1.3%	-6.4%
Cc1ccc(C(=O)NC(=C(Cl)Cl)S(=O)(=O)c2ccccc2)cc1	?	-4.1%	?	-5.6%	20.6µM*	-7.6%
O=C(COC(=O)c1c(F)cccc1Cl)NCC1CCCCC1	18.4%	6.8%	?	-18.4%	-0.7%	?
Cc1nc(-c2ccc(NC(=O)C3CC3)cc2)cs1	28.2%	-29.7%	?	-0.5%	-43.7%	20.6µM*
COc1ccc2sc(-c3ccc(S(C)(=O)=O)cc3)c(C#CCO)c2c1	-10.4%	1.4%	?	12.9%	?	-10.0%
CCOc1ccc(NC(=O)CN(C)C(=O)CCN2C(=O)C3CC=CCC3C2=O)cc1OCC (stereo unspecified)	20.5%	-1.3%	-11.9%	10.5%	7.3%	1.4%
Nc1cccc(-c2c[nH]c3ncc(-c4cccnc4)cc23)c1	.	10.4%	.	.	57.7%	.
Cc1cc(C)c2nc(C(F)(F)F)c(C#N)c(N)c2c1	0.8%	-1.5%	?	.	?	-16.7%
Brc1cc(Br)c2nc(-c3ccc(N4CCOCC4)cc3)ccc2c1	9.3%	8.2µM*	?	18.6%	9.2µM*	9.3%
COc1cccc(NC(=O)CN(C)C(C)C(=O)NC(C)c2ccc(Cl)cc2Cl)c1 (stereo unspecified)	-3.2%	-0.3%	-0.1%	0.6%	0.4%	0.9%
CCc1ccc(-c2csc(NC(=O)C3CC(=O)N(c4ccc5c(c4)OCCO5)C3)n2)cc1 (stereo unspecified)	12.3%	?	?	-4.0%	18.4µM*	-0.2%
CCOc1ccc(OCCC(=O)N(CCC(C)C)c2c(N)n(Cc3ccccc3)c(=O)[nH]c2=O)cc1	3.1%	?	-17.0%	14.2%	-7.2%	-6.3%
COc1cc(/C=C2/CCc3ccccc3C2=O)cc(OC)c1OC	?	?	?	4.7%	18.4µM*	-6.3%
S=C(Nc1cccnc1)Nc1cccc2cnccc12	13.8%	4.8%	-16.8%	8.5%	7.9%	-14.1%
CC(=O)c1ccc2c(c1)Cc1cc(C(C)=O)ccc1-2	?	-3.4%	?	4.4%	-4.3%	18.4µM*
O=C(c1ccc(Br)cc1)N1CCC(C(=O)N2CCN(c3ccccc3)CC2)CC1	-4.5%	-20.0%	?	-1.4%	-26.0%	-10.7%
